Our source for the immobility values is PubChem BioAssay AID624098 (National Center for Advancing Translational Sciences (NCATS), 2012).

Records with an inconclusive call do not appear. Active and inactive are the calls of the source.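 How the source made its calls: active means immobility above 50% at 10 µM after 1 hour; inconclusive means immobility from 15% to 50% at 1 hour; inactive means immobility below 15%.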

The first test in a line: Assay for General Anesthetic Phenotype in Xenopus Tadpoles. Conditions: startle-response immobility, 1 h, at 10 µM, stronger effect = higher value. An excerpt: Anesthetic development has remained a largely empirical process. There are growing concerns about the cognitive effects of known general anesthetics and acceleration of the onset of neurodegenerative disease. The compounds' toxicity and multiple specific binding targets in the mammalian brain [4] has made them less attractive as drug leads. This assay was designed for the in vivo follow-up testing of compounds in tadpoles. References: [1] S.L. Bianchi, T. Tran, C. Liu, S. Lin, Y. Li, J.M. Keller, R.G. Eckenhoff, and M.F. Eckenhoff, Brain and behavior changes in 12-month-old Tg2576 and nontransgenic mice exposed to anesthetics. Neurobiol Aging 29 (2008) 1002-10. Z. Xie, Y. Dong, U. Maeda, R.D. Moir, W. Xia, D.J. Culley, G. Crosby, and R.E. Tanzi, The inhalation anesthetic isoflurane induces a vicious cycle of apoptosis and amyloid beta-protein accumulation. J Neurosci 27 (2007) 1247-54. P. Honegger, and J.M. Matthieu, Selective toxicity of the general anesthetic propofol for GABAergic neurons in rat brain cell cultures. J Neurosci Res 45 (1996) 631-6. M.F. Eckenhoff, K. Chan, and R.G. Eckenhoff, Multiple specific binding targets for inhaled anesthetics in the mammalian brain. J Pharmacol Exp Ther 300 (2002) 172-9. C.A. Butts, J. Xi, G. Brannigan, A.A. Saad, S.P. Venkatachalan, R.A. Pearce, M.L. Klein, R.G. Eckenhoff, and I.J. Dmochowski, Identification of a fluorescent general anesthetic, 1-aminoanthracene. Proc Natl Acad Sci U S A 106 (2009) 6501-6. W.A. Lea, J. Xi, A. Jadhav, L. Lu, C.P. Austin, A. Simeonov, and R.G. Eckenhoff, A high-throughput approach for identification of novel general anesthetics. PLoS One 4 (2009) e7150.
Pre-limb bud Xenopus tadpoles were obtained in large batches from Nasco, Inc. Batches of 10 tadpoles were placed in 20 mm Petri dishes with approximately 20 ml of pond water ("pond water" is approximately a 20-fold dilution of Ringers saline solution). Compounds were added to the pond water from DMSO stock to obtain 100, 10 and 1 microM concentrations. Tadpoles were then incubated with these solutions for 1 hour, and then scored for "anesthesia". Anesthesia in this case is lack of movement in response to a sharp tap on the Petri dish lid, i.e., a lack of startle response. This correlates well to the loss of righting reflex in rodents and the loss of consciousness in humans. The pond water is then changed, and the return of a startle response is monitored for 24 hours. Immobility at 24 hours is considered death.
As to `O=C(Cn1nc(-c2ccncc2)ccc1=O)NCCc1ccccc1`, the immobility is 5% (inactive).

As to `Cc1ccc(-c2ccc(=O)n(CC(=O)NCCc3ccccc3)n2)cn1`, the immobility is 0% (inactive).

Take `Cc1ccc(-c2ccc(=O)n(CC(=O)NCCc3ccccc3)n2)cc1`: the immobility is 90% (active).

Take `COc1ccc(-c2ccc(=O)n(CC(=O)NCCc3ccccc3)n2)cc1OC`: the immobility was 10% (inactive).

On to `O=C(Cn1nc(-c2cccnc2)ccc1=O)NCCc1ccccc1`, for which the immobility was 0% (inactive).

For the compound `COc1ccc(-c2ccc(=O)n(CC(=O)NCCc3ccccc3)n2)cc1`, the immobility is 75% (active).

As for `N#Cc1ccc(-c2ccc(=O)n(CC(=O)NCCc3ccccc3)n2)cc1`, the immobility is 0% (inactive).

`O=C(Cn1ncccc1=O)NCCc1ccccc1`: the immobility is 0% (inactive).

Turning to `CC(C)Oc1ccc(-c2ccc(=O)n(CC(=O)NCCc3ccccc3)n2)cc1`, the immobility was 95% (active).

For `Cc1ccc(=O)n(CC(=O)NCCc2ccccc2)n1`, the immobility was 5% (inactive).

As for `O=C(Cn1nc(-c2ccc(OC(F)(F)F)cc2)ccc1=O)NCCc1ccccc1`, the immobility was 80% (active).

With `O=C(Cn1nc(-c2ccc(C(F)(F)F)cc2)ccc1=O)NCCc1ccccc1`, the immobility is 0% (inactive).

Turning to `C[S+](=O)([O-])c1ccc(-c2ccc(=O)n(CC(=O)NCCc3ccccc3)n2)cc1`, the immobility was 5% (inactive).

For the compound `COc1ccccc1-c1ccc(=O)n(CC(=O)NCCc2ccccc2)n1`, the immobility was 5% (inactive).

For `O=C(Cn1nc(C2CC2)ccc1=O)NCCc1ccccc1`, the immobility was 0% (inactive).

As for `O=C(Cn1nc(-c2ccc(F)cc2)ccc1=O)NCCc1ccccc1`, the immobility is 5% (inactive).

As for `CCCCc1ccc(-c2ccc(=O)n(CC(=O)NCCc3ccccc3)n2)cc1`, the immobility is 5% (inactive).

Take `O=C(Cn1nc(-c2ccc3c(c2)OCO3)ccc1=O)NCCc1ccccc1`: the immobility was 0% (inactive).

As to `CC(C)(C)c1ccc(-c2ccc(=O)n(CC(=O)NCCc3ccccc3)n2)cc1`, the immobility was 90% (active).

On to `CN(C)c1ccc(-c2ccc(=O)n(CC(=O)NCCc3ccccc3)n2)cc1`, for which the immobility is 0% (inactive).

The test is the same for the next values; noted with them: startle-response immobility, 1 h, measured here: 24 h immobility, toxicity/death, at 10 µM.
The compound `O=C(Cn1nc(-c2ccncc2)ccc1=O)NCCc1ccccc1` came in with an immobility of 10%.

Compound `Cc1ccc(-c2ccc(=O)n(CC(=O)NCCc3ccccc3)n2)cn1` showed an immobility of 0%.

In turn, `Cc1ccc(-c2ccc(=O)n(CC(=O)NCCc3ccccc3)n2)cc1` showed an immobility of 0%.

With `COc1ccc(-c2ccc(=O)n(CC(=O)NCCc3ccccc3)n2)cc1OC`, the immobility turned out to be 15%.

For `O=C(Cn1nc(-c2cccnc2)ccc1=O)NCCc1ccccc1`, the immobility was determined as 15%.

Compound `COc1ccc(-c2ccc(=O)n(CC(=O)NCCc3ccccc3)n2)cc1` displayed an immobility of 5%.

Regarding `N#Cc1ccc(-c2ccc(=O)n(CC(=O)NCCc3ccccc3)n2)cc1`, the immobility came to 5%.

As for `O=C(Cn1ncccc1=O)NCCc1ccccc1`, the immobility is 5%.

As to `CC(C)Oc1ccc(-c2ccc(=O)n(CC(=O)NCCc3ccccc3)n2)cc1`, the immobility was 5%.

In turn, `Cc1ccc(=O)n(CC(=O)NCCc2ccccc2)n1` showed an immobility of 15%.

As for `O=C(Cn1nc(-c2ccc(OC(F)(F)F)cc2)ccc1=O)NCCc1ccccc1`, the immobility is 10%.

`O=C(Cn1nc(-c2ccc(C(F)(F)F)cc2)ccc1=O)NCCc1ccccc1` yielded an immobility of 5%.

The compound `C[S+](=O)([O-])c1ccc(-c2ccc(=O)n(CC(=O)NCCc3ccccc3)n2)cc1` displayed an immobility of 5%.

For the compound `COc1ccccc1-c1ccc(=O)n(CC(=O)NCCc2ccccc2)n1`, the immobility came to 15%.

`O=C(Cn1nc(C2CC2)ccc1=O)NCCc1ccccc1` came in with an immobility of 5%.

Regarding `O=C(Cn1nc(-c2ccc(F)cc2)ccc1=O)NCCc1ccccc1`, the immobility stood at 0%.

`CCCCc1ccc(-c2ccc(=O)n(CC(=O)NCCc3ccccc3)n2)cc1` showed an immobility of 5%.

`O=C(Cn1nc(-c2ccc3c(c2)OCO3)ccc1=O)NCCc1ccccc1` yielded an immobility of 0%.

For the compound `CC(C)(C)c1ccc(-c2ccc(=O)n(CC(=O)NCCc3ccccc3)n2)cc1`, the immobility was 10%.

The compound `CN(C)c1ccc(-c2ccc(=O)n(CC(=O)NCCc3ccccc3)n2)cc1` yielded an immobility of 10%.
